From PubChem
Shown are actives, neighbours in structure and some others; about 2.3% of the full set was active somewhere.
JMJD2E inh – blocks human JMJD2E demethylase activity; B2RXH2; JMJD2E catalytic domain, FDH-coupled NADH fluorescence (FDH is formaldehyde dehydrogenase); Potency, µM (highest dose often 57.1 µM), inactives show top-dose activity change, negative = inhibition, usual class: inhibitors; hit rate 1.6% among 230,000; AID 2147; active = well fitted inhibition curve with a large enough effect, not every such curve was filed as active; inconclusive = small, poorly fitted or top-dose-only effect, or another doubt; inactive = no such curve, though single readings can be large or run the other way;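 also: potency is read from the fitted curve at half-maximal effect; 0% = wells with enzyme and -100% = buffer wells without enzyme; nearly all actives have a fitted effect of over 50% in size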
Target sequence (B2RXH2 1-337 limits assumed): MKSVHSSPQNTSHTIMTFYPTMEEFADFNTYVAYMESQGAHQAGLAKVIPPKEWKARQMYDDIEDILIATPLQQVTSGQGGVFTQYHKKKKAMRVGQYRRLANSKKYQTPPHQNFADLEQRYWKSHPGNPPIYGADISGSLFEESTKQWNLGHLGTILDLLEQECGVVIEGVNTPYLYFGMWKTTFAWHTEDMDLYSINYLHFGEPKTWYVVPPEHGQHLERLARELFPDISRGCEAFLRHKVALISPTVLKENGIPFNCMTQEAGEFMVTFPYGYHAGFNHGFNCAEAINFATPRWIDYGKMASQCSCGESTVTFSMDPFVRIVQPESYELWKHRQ
Coupling enz – counter-screen for Giardia aldolase inhibitors: coupling enzyme system. activity change, negative = inhibition, % at 58.2 µM, hits read low. coupling enzyme system counterscreen, AmpLite Red fluorescence. hit rate 0.67% among 290,000; in the data active = activity change below about -30%; also: % is scaled to controls: 0 for no effect and ±100 for the full control effect
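Counterscreen lacking aldolase: glyceraldehyde-3-phosphate coupling-enzyme reagent preincubated 10 min at RT with compound (at 57.5 uM final), then substrate/coupling system with AmpLite Red added; fluorescence read at 525/598 nm after 20 min RT.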
HTT aggregate – inhibitors of mutant huntingtin aggregate formation in PC12 cells. PC12 HttQ103-GFP aggregates, Acumen cytometry, 40 h. Potency, µM (highest dose often 46.1 µM), for inactives: at the top dose activity change, negative = inhibition, hits mostly inhibitors. hit rate 1.1% among 220,000. AID 1688; also: potency is read from the fitted curve at half-maximal effect; % is scaled to controls: 0 for no effect and ±100 for the full control effect; nearly all actives have a fitted effect of over 60% in size
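Multiplexed with ATP-based cell death, this channel scores GFP aggregates in PC12 cells expressing inducible HTTex1-Q103-GFP. Induction used 100 nM tebufenozide; compounds were tested in concentration series.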
GoLoco inh red – blocks human Gai1 binding to RGS12 GoLoco peptide, red readout. P63096. Gai1:RGS12 GoLoco peptide FP, rhodamine, 10 min. Potency, µM (titrated, usually from 61.6 µM), without a hit: at the highest dose activity, negative = inhibition, most hits filed as inhibitors. hit rate 0.44% among 230,000; active = well fitted inhibition curve with a large enough effect, not every such curve was filed as active; inactive = no such curve, though single readings can be large or run the other way; also: potency is read from the fitted curve at half-maximal effect; % is scaled to controls: 0 for no effect and ±100 for the full control effect; nearly all actives have a fitted effect of over 30% in size
HTT cytoprotect – protects HTT-Q103 PC12 cells, measured by ATP; PC12 HTT-Q103 induced, cytoprotection, ATP luminescence, 40 h; Potency, µM (highest dose often 56.4 µM), without a hit: cytoprotection (ATP increase), most hits filed as activators; hit rate 0.14% among 230,000; also: potency is read from the fitted curve at half-maximal effect; % of control where 0% means no effect; nearly all actives have a fitted effect of over 45% in size
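Compounds were screened for protection of PC12 cells against cell death after tebufenozide induction (100 nM final) of mutant Huntingtin exon 1 (Q103) fused to GFP.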
VDR inh – inhibitors of human vitamin D receptor. Potency, µM, for inactives: max response, negative = inhibition, most hits filed as inhibitors. VDR-SRC2-3 peptide fluorescence polarization, 2 h. P11473. hit rate 0.93% among 400,000; also: potency is read from the fitted curve at half-maximal effect; % is scaled to controls: 0 for no effect and ±100 for the full control effect
Target sequence (P11473 whole entry, looked up): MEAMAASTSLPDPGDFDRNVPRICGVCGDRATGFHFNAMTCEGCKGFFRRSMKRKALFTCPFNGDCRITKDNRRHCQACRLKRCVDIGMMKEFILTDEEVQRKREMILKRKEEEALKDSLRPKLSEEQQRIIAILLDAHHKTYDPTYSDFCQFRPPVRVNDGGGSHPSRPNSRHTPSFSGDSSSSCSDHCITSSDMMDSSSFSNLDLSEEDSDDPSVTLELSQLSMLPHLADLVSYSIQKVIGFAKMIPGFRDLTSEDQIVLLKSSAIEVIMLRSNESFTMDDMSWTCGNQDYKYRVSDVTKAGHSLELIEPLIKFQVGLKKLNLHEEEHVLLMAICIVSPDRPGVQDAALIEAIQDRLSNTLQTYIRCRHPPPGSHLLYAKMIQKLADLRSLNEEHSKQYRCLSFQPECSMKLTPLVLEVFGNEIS
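After 23 nl compound addition and a short centrifugation, plates sat for 2 hours at ambient temperature; polarization of fluorescence then indicated loss of VDR binding to peptide SRC2-3.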
An asterisk follows results filed as active; ? = inconclusive; nt = not tested or not shown; [ ] = another dose, or the depositor's remark. Unless noted, calls follow the shape of the dose curve; as a rule, active = well fitted curve in the direction sought with a large enough effect; inconclusive = small, poorly fitted or top-dose-only effect, or another doubt; inactive = no such curve, though single readings can be large; an effect the other way counts as inactive or inconclusive.

SMILES	JMJD2E inh	Coupling enz	HTT aggregate	GoLoco inh red	HTT cytoprotect	VDR inh
CN1CCc2cc(Cl)c(O)cc2C(c2ccccc2)C1 (stereo unspecified)	4%	nt	nt	10%	nt	nt
Cc1cc(C)cc(NS(=O)(=O)c2ccc3c(c2)c(=O)n(C)c(=O)n3C)c1	-1%	0	8.9µM*	3%	4%	-8%
N#CC(C#N)=C1C=CC=CN1/C(=C\c1ccco1)C(=O)c1ccc(Cl)cc1	-12%	0	3.5µM*	-9%	?	8.9µM*
Cc1cc(C)c2c(=O)n(CC(=O)N3CCC(Cc4ccccc4)CC3)sc2n1	?	4	?	-3%	11%[10 µM]	nt
C/C(=N\Nc1nc(C)cc(C)n1)c1ccc(N2CCOCC2)cc1	15%	1	11µM*	15%	3%[10 µM]	?
Cc1ccc(-n2nc3cc(C)c(NC(=O)COc4ccccc4)cc3n2)cc1	nt	nt	nt	nt	nt	4%
Oc1ccc(NCc2cccc(OCc3ccc(F)cc3)c2)cc1	-2%	-45*	23%[9.22 µM]	-22%	-9%[10 µM]	?
COc1cc(C2N(c3cccc(Cl)c3)C(=O)C3CCCN32)cc(OC)c1OC (stereo unspecified)	-10%	0	2%	2%	-2%	-21%
CN(C)CC[C@@H](C(=O)C(C)(C)C)c1ccccn1	nt	nt	nt	4%[14.2 µM]	1%[10 µM]	nt
CCc1ccc(NC(=O)CS(=O)CC(=O)Nc2ccc(-n3cnnn3)c(C)c2)cc1 (stereo unspecified)	nt	7	nt	nt	nt	-16%
Cc1ccc(CCNC(=O)c2c3c(nc4ccccc24)C(=O)N(C2CCCCC2)C3)cc1	nt	nt	nt	nt	nt	16%
CSCC[C@H](NC(=O)N1CCn2c1nc1ccccc12)C(=O)NCc1ccco1	nt	0	nt	nt	nt	-16%
O=C(CNC(=O)C1COc2ccccc2O1)N/N=C\c1ccc(Cl)cc1 (stereo unspecified)	6%	-2	8%[9.22 µM]	-4%	17%[10 µM]	-4%
CN1CCc2c(cc(O)c(O)c2Cl)C(c2cccc(Cl)c2)C1 (stereo unspecified)	14µM*	nt	nt	1%	nt	nt
Oc1ccccc1C1C=C(c2ccc3c(c2)OCO3)NC(c2ccc(Br)cc2)N1 (stereo unspecified)	nt	nt	nt	nt	nt	-27%
CC(=O)Nc1ccc(S(=O)(=O)N(C)CC(=O)NNC(=O)c2cccs2)cc1	nt	nt	nt	nt	nt	1%
Cc1ccc2nsnc2c1S(=O)(=O)Nc1cccc2nsnc12	-23%	-34*	2%	-1%	-8%[10 µM]	-4%
CN(C)c1ccc(/C=C/c2cc[n+](C)cc2)cc1	0%	-2	2.5µM*	315%	-70%	-27%
COc1ccc(C(=O)c2ccc(O)cc2)c(O)c1O	16µM*	-10	nt	-1%	nt	-14%
CCN(CC)S(=O)(=O)c1ccc(/C=C/C(=O)OCC(=O)Nc2ccc(S(N)(=O)=O)cc2)cc1	-6%	-46*	24%	-2%	0%[10 µM]	1%
Cc1ccc(CSC2=CS(=O)(=O)c3ccccc3N2)cc1	9%	-3	-19%	6%	-10%	4%
Cc1ccc(S(=O)(=O)C(C#N)c2nc3ccccc3nc2N2CCCC2)cc1 (stereo unspecified)	?	-30*	4%	106%	10%	?
CCOC(=O)CNC(=O)/C=C/c1ccc2c(c1)OCO2	?	2	-4%	129%	-7%[10 µM]	4%
CCOC(=O)c1sc(=S)n(-c2ccc(OC)cc2)c1C	-6%	4	-4%[9.22 µM]	3%	-22%[10 µM]	-6%
COc1ccc(C(c2c(O)ccc3ccccc23)N2CCOCC2)c(OC)c1 (stereo unspecified)	?	3	?	5%	?	71µM*
SMILES	JMJD2E inh	Coupling enz	HTT aggregate	GoLoco inh red	HTT cytoprotect	VDR inh
Cc1ccsc1C1NC(=O)c2ccccc2N1 (stereo unspecified)	28µM*	0	0%	12%	7%[10 µM]	-8%
N#C/C(=C/c1ccc(F)cc1)C(N)=S	1%	1	?	-5%	6%[10 µM]	89µM*
CCC1Oc2ccccc2N(CC(=O)NCc2ccco2)C1=O (stereo unspecified)	-15%	-1	-1%[9.22 µM]	14%	6%[10 µM]	-3%
CCC(C(=O)Nc1ccccc1C(=O)OC)n1c(C)c2cnn(-c3ccccc3)c(=O)c2c1C (stereo unspecified)	nt	nt	nt	nt	nt	14%
CCOC(=O)c1c(N)sn(-c2ccccc2C)c1=S	-18%	2	-25%	-14%	-18%	35µM*
O=C1Oc2ccccc2C(=O)C1C(CC(O)c1ccc(-c2ccc(Br)cc2)cc1)c1ccccc1 (stereo unspecified)	nt	nt	-2%	nt	-15%	32µM*
CCOc1ccc(C(=O)C(C)OC(=O)Cn2[nH]c(=O)c3ccccc3c2=O)cc1 (stereo unspecified)	nt	nt	nt	nt	nt	-9%
COc1ccc(-n2c(=O)c3c4c(sc3n3c(SC(C)C)nnc23)COC(C(C)C)C4)cc1 (stereo unspecified)	nt	nt	nt	nt	nt	4%
CC(C)C[C@H](NC(=O)CNC(=O)[C@H](C)NC(=O)[C@H](CC(C)C)NC(=O)[C@H](CCCNC(=N)N)NC(=O)[C@H](Cc1cnc[nH]1)NC(=O)[C@@H](NC(=O)[C@@H](N)C(C)C)[C@@H](C)O)C(=O)N[C@@H](CC(C)C)C(=O)N[C@@H](CO)C(=O)N[C@@H](CCCNC(=N)N)C(=O)N[C@@H](CO)C(=O)NCC(=O)NCC(=O)N[C@H](C(=O)N[C@H](C(=O)N[C@@H](CCCCN)C(=O)N[C@@H](CC(N)=O)C(=O)N[C@@H](CC(N)=O)C(=O)N[C@@H](Cc1ccccc1)C(=O)N[C@H](C(=O)N1CCC[C@H]1C(=O)N[C@H](C(=O)N[C@@H](CC(N)=O)C(=O)N[C@H](C(=O)NCC(=O)N[C@@H](CO)C(=O)N[C@@H](CCCCN)C(=O)N[C@@H](C)C(=O)N[C@@H](Cc1ccccc1)C(N)=O)C(C)C)[C@@H](C)O)C(C)C)C(C)C)C(C)C	nt	3	nt	nt	nt	1%
CCOc1ccc(C(=O)Nc2cc(-c3nc4ccccc4[nH]3)ccc2Cl)cc1[N+](=O)[O-]	-8%	4	13µM*	-12%	-8%[10 µM]	43%
COc1cc(O)cc(/C=C/c2ccccc2)c1	?	0	nt	4%	-128%	8%
C[n+]1ccccc1C1CCCC/C1=N\NC(N)=S (stereo unspecified)	-15%	-1	-1%	10µM*	-15%	-20%
O=C1CCCc2c1cc(C(=O)Nc1ccc(Br)cn1)c(=O)n2-c1ccccc1	?	-51*	-8%	3%	-59%	?
COc1ccc(C(c2c(C)[nH]n(C(N)=S)c2=O)C(C#N)C#N)cc1 (stereo unspecified)	-8%	-1	13%	-3%	13%[1.9 µM]	28µM*
O=C(CC(Nc1ccccc1Cl)C(=O)O)c1ccccc1 (stereo unspecified)	-24%	4	4%[9.22 µM]	0%	-30%	25µM*
COc1ccccc1-c1cc(C(=O)Nc2sc3c(c2C#N)CCCC3)no1	nt	nt	nt	nt	nt	79µM*
CCC(Sc1nc2nccnc2c(=O)n1Cc1ccccc1Cl)C(=O)NC1CCCCC1 (stereo unspecified)	nt	nt	nt	nt	nt	-8%
CC(=O)Nc1nc(-c2cccc3ccccc23)cs1	nt	-1	nt	nt	nt	25µM*
COC(=O)c1ccncc1N	?	3	26%	4%	12%	0%
O=[N+]([O-])c1ccc2c(c1)c(S(=O)(=O)O)cc1nonc12	nt	nt	nt	0%[14.2 µM]	0%[10 µM]	nt
NC(=O)c1c(-c2cccs2)csc1N	?	-45*	-23%	3%	11%[0.074 µM]	?
Clc1nssc1=Nc1ccc(Br)cc1	11µM*	2	?	13%	-101%	35µM*
